Source: PubChem BioAssay (NCI)
Compounds without any hit were thinned out: in the full panel of roughly 79,000, 15% have a hit. Values without a mark were called inactive. The source made the active and inactive calls. Cut-off read from the data, not from the text of the source: active = growth inhibition above about 70%; inactive = the rest.

Key:
[1] = NCI Yeast Anticancer Drug Screen. Data for the rad52 strain (AID 147);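 note: 0% = growth of vehicle-treated control cultures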; details: S. cerevisiae rad52 mutant growth inhibition, hits give high values
Summary of the method: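 The repair-mutant yeast strain was incubated with compounds, then growth was read and inhibition derived relative to vehicle.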

[2] = NCI Yeast Anticancer Drug Screen. Data for the wt1 strain (AID 149);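 note: 0% = growth of vehicle-treated wt1 cultures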; details: S. cerevisiae wt1 strain (SPY 50644) growth inhibition, hits give high values
Summary of the method: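 Using yeast strain wt1, compound-induced growth inhibition was determined against vehicle-treated cultures.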

[3] = NCI Yeast Anticancer Drug Screen. Data for the rad50EPP+ strain (AID 151);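 note: 0% = growth of vehicle-treated control cultures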; details: S. cerevisiae rad50 mutant strain, hits give high values
Summary of the method: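 Vehicle-normalised growth inhibition; rad50EPP+ yeast strain, altered in DNA damage repair, compound-treated.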

[4] = NCI Yeast Anticancer Drug Screen. Data for the mgt1 strain (AID 153); details: S. cerevisiae mgt1 mutant growth inhibition, hits give high values
Summary of the method: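 Vehicle-normalized growth inhibition is determined in mgt1 yeast, a strain selected for a defined alteration in DNA repair or cell cycle control.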

[5] = NCI Yeast Anticancer Drug Screen. Data for the rad50 strain (AID 155);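 note: 0% = growth of vehicle-only cultures of the same strain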; details: S. cerevisiae rad50 strain growth inhibition, hits give high values
Summary of the method: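 Relative growth inhibition (compound vs vehicle) was measured in yeast with a defined repair-gene alteration.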

[6] = NCI Yeast Anticancer Drug Screen. Data for the mec2-1 strain (AID 157); details: S. cerevisiae mec2-1 strain, hits give high values
Summary of the method: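 Mutant yeast (mec2-1) grown with compound; growth inhibition relative to vehicle control reported.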

[7] = NCI Yeast Anticancer Drug Screen. Data for the rad14 strain (AID 159);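 note: 0% = growth of vehicle-treated control cultures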; details: S. cerevisiae rad14 strain growth inhibition, hits give high values
Summary of the method: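 Screen for anticancer potential: a yeast strain altered in DNA damage repair is grown with compound, and reduced growth is quantified against vehicle controls.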

[8] = NCI Yeast Anticancer Drug Screen. Data for the sgs1 mgt1 strain (AID 161);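 note: 0% = growth of cultures given vehicle only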; details: S. cerevisiae sgs1 mgt1 strain, hits give high values
Summary of the method: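 Growth of a repair-deficient yeast mutant was monitored after compound treatment and expressed as inhibition relative to vehicle-treated cultures.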

[9] = NCI Yeast Anticancer Drug Screen. Data for the CLN2oe strain (AID 163);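 note: 0% = growth of vehicle-only control cultures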; details: S. cerevisiae CLN2oe strain, hits give high values
Summary of the method: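 Compounds are applied to yeast harbouring a defined cell-cycle control change; reduced growth compared with vehicle-treated controls gives the value.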

[10] = NCI Yeast Anticancer Drug Screen. Data for the cln2 rad14 strain (AID 165);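 note: 0% = growth equal to vehicle treated cultures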; details: S. cerevisiae cln2 rad14 strain, hits give high values
Summary of the method: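 Readout is yeast growth inhibition versus vehicle-treated controls, using a strain with cln2 and rad14 alterations exposed to compound.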

[11] = NCI Yeast Anticancer Drug Screen. Data for the bub3 strain (AID 167); details: S. cerevisiae bub3 mutant strain, hits give high values
Summary of the method: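 Screening used yeast with an engineered genetic alteration affecting cell cycle control. Compound-exposed cultures were compared with vehicle cultures, and reduced growth was taken as inhibition.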

[12] = NCI Yeast Anticancer Drug Screen. Data for the wt2 strain (AID 169);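 note: 0% = growth of vehicle-treated yeast cultures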; details: S. cerevisiae wt2 strain growth inhibition, hits give high values
Summary of the method: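 Against vehicle-treated controls, the growth of yeast exposed to each compound was compared, and the inhibition was recorded.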

[13] = NCI Yeast Anticancer Drug Screen. Data for the mlh1 strain (AID 171);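 note: 0% = growth of vehicle-treated control cultures of the same strain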; details: S. cerevisiae mlh1 strain growth inhibition, hits give high values
Summary of the method: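 Measured: yeast growth. Reference: vehicle-treated controls. Organism: strain with a defined alteration affecting DNA damage repair or cell cycle control, treated with compound.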

[14] = NCI Yeast Anticancer Drug Screen. Data for the sgs1 strain (AID 173);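 note: 0% = growth of vehicle-only control cultures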; details: S. cerevisiae sgs1 mutant, hits give high values
Summary of the method: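 Each compound was added to cultures of the altered yeast strain. Growth was recorded, and inhibition was derived by comparison with vehicle controls.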

[15] = NCI Yeast Anticancer Drug Screen. Data for the mlh1 rad18 strain (AID 175); details: S. cerevisiae mlh1 rad18 strain growth inhibition, hits give high values
Summary of the method: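 Genetically defined yeast (DNA repair-deficient) exposed to compounds; growth inhibition determined relative to vehicle.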

[16] = NCI Yeast Anticancer Drug Screen. Data for the rad18 strain (AID 177); details: S. cerevisiae rad18 mutant growth inhibition, hits give high values
Summary of the method: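 Vehicle-treated cultures served as the baseline for scoring compound-induced growth inhibition in DNA-repair-mutant yeast.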

[17] = at 5.0 µM (retest, dose inferred, filed as 0.5)
[18] = at 50.0 µM (retest, dose inferred, filed as 5.0)

CC[PH+](CC)CC.CC[PH+](CC)CC.[Au]
growth inhibition ([1]; at 1.2 µM): 16%
growth inhibition ([1]; at 3.7 µM): 21%
growth inhibition ([1]; at 11.0 µM): 33%
growth inhibition ([1]; at 33.0 µM): 80% (active)
growth inhibition ([1]; at 100.0 µM): 99% (active)
growth inhibition ([2]; at 1.2 µM): 6%
growth inhibition ([2]; at 3.7 µM): 30%
growth inhibition ([2]; at 11.0 µM): 36%
growth inhibition ([2]; at 33.0 µM): 43%
growth inhibition ([2]; at 100.0 µM): 98% (active)
growth inhibition ([3]; at 1.2 µM): 27%
growth inhibition ([3]; at 3.7 µM): 39%
growth inhibition ([3]; at 11.0 µM): 40%
growth inhibition ([3]; at 33.0 µM): 60%
growth inhibition ([3]; at 100.0 µM): 97% (active)
growth inhibition ([4]; at 1.2 µM): 16%
growth inhibition ([4]; at 3.7 µM): 21%
growth inhibition ([4]; at 11.0 µM): 28%
growth inhibition ([4]; at 33.0 µM): 46%
growth inhibition ([4]; at 100.0 µM): 98% (active)
growth inhibition ([5]; at 1.2 µM): 24%
growth inhibition ([5]; at 3.7 µM): 39%
growth inhibition [5, 17]: 22%
growth inhibition ([5]; at 11.0 µM): 50%
growth inhibition ([5]; at 33.0 µM): 92% (active)
growth inhibition [5, 18]: 95% (active)
growth inhibition ([5]; at 50.0 µM): 89.2% (active)
growth inhibition ([5]; at 100.0 µM): 99% (active)
growth inhibition ([6]; at 1.2 µM): 14%
growth inhibition ([6]; at 3.7 µM): 24%
growth inhibition [6, 17]: 52%
growth inhibition ([6]; at 11.0 µM): 55%
growth inhibition ([6]; at 33.0 µM): 90% (active)
growth inhibition [6, 18]: 99% (active)
growth inhibition ([6]; at 50.0 µM): 94.2% (active)
growth inhibition ([6]; at 100.0 µM): 98% (active)
growth inhibition ([7]; at 1.2 µM): 15%
growth inhibition ([7]; at 3.7 µM): 30%
growth inhibition ([7]; at 11.0 µM): 34%
growth inhibition ([7]; at 33.0 µM): 86% (active)
growth inhibition ([7]; at 100.0 µM): 99% (active)
growth inhibition [8, 17]: -11%
growth inhibition [8, 18]: 94% (active)
growth inhibition ([8]; at 50.0 µM): 89.4% (active)
growth inhibition ([9]; at 1.2 µM): 2%
growth inhibition ([9]; at 3.7 µM): 20%
growth inhibition ([9]; at 11.0 µM): 23%
growth inhibition ([9]; at 33.0 µM): 54%
growth inhibition ([9]; at 100.0 µM): 97% (active)
growth inhibition [10, 17]: 27%
growth inhibition [10, 18]: 93% (active)
growth inhibition ([10]; at 50.0 µM): 89.2% (active)
growth inhibition ([11]; at 1.2 µM): 8%
growth inhibition ([11]; at 3.7 µM): 16%
growth inhibition [11, 17]: -25%
growth inhibition ([11]; at 11.0 µM): 21%
growth inhibition ([11]; at 33.0 µM): 79% (active)
growth inhibition [11, 18]: 97% (active)
growth inhibition ([11]; at 50.0 µM): 89.3% (active)
growth inhibition ([11]; at 100.0 µM): 98% (active)
growth inhibition ([12]; at 1.2 µM): -13%
growth inhibition ([12]; at 3.7 µM): -9%
growth inhibition ([12]; at 11.0 µM): 21%
growth inhibition ([12]; at 33.0 µM): 98% (active)
growth inhibition ([12]; at 100.0 µM): 99% (active)
growth inhibition ([13]; at 1.2 µM): 30%
growth inhibition ([13]; at 3.7 µM): 49%
growth inhibition ([13]; at 11.0 µM): 41%
growth inhibition ([13]; at 33.0 µM): 54%
growth inhibition ([13]; at 100.0 µM): 99% (active)
growth inhibition ([14]; at 1.2 µM): 28%
growth inhibition ([14]; at 3.7 µM): 39%
growth inhibition ([14]; at 11.0 µM): 41%
growth inhibition ([14]; at 33.0 µM): 90% (active)
growth inhibition ([14]; at 100.0 µM): 99% (active)
growth inhibition [15, 17]: 34%
growth inhibition [15, 18]: 98% (active)
growth inhibition ([15]; at 50.0 µM): 89% (active)
growth inhibition ([16]; at 1.2 µM): 12%
growth inhibition ([16]; at 3.7 µM): 16%
growth inhibition ([16]; at 11.0 µM): 32%
growth inhibition ([16]; at 33.0 µM): 92% (active)
growth inhibition ([16]; at 100.0 µM): 98% (active)

c1c(N2CCOCC2)ssc1=[N+]1CCOCC1
growth inhibition ([1]; at 1.2 µM): 0%
growth inhibition ([1]; at 3.7 µM): 0%
growth inhibition ([1]; at 11.0 µM): -4%
growth inhibition ([1]; at 33.0 µM): -4%
growth inhibition ([1]; at 100.0 µM): -2%
growth inhibition ([2]; at 1.2 µM): -3%
growth inhibition ([2]; at 3.7 µM): -1%
growth inhibition ([2]; at 11.0 µM): 0%
growth inhibition ([2]; at 33.0 µM): 0%
growth inhibition ([2]; at 100.0 µM): -1%
growth inhibition ([3]; at 1.2 µM): 1%
growth inhibition ([3]; at 3.7 µM): 3%
growth inhibition ([3]; at 11.0 µM): 3%
growth inhibition ([3]; at 33.0 µM): 3%
growth inhibition ([3]; at 100.0 µM): 5%
growth inhibition ([4]; at 1.2 µM): 0%
growth inhibition ([4]; at 3.7 µM): 2%
growth inhibition ([4]; at 11.0 µM): -1%
growth inhibition ([4]; at 33.0 µM): 0%
growth inhibition ([4]; at 100.0 µM): 1%
growth inhibition ([5]; at 1.2 µM): -3%
growth inhibition ([5]; at 3.7 µM): -2%
growth inhibition [5, 17]: 4%
growth inhibition ([5]; at 11.0 µM): -5%
growth inhibition ([5]; at 33.0 µM): -3%
growth inhibition [5, 18]: 1%
growth inhibition ([5]; at 50.0 µM): 54.5%
growth inhibition ([5]; at 100.0 µM): -2%
growth inhibition ([6]; at 1.2 µM): 0%
growth inhibition ([6]; at 3.7 µM): -2%
growth inhibition [6, 17]: 0%
growth inhibition ([6]; at 11.0 µM): -1%
growth inhibition ([6]; at 33.0 µM): -1%
growth inhibition [6, 18]: 3%
growth inhibition ([6]; at 50.0 µM): 51.1%
growth inhibition ([6]; at 100.0 µM): 1%
growth inhibition ([7]; at 1.2 µM): -1%
growth inhibition ([7]; at 3.7 µM): 0%
growth inhibition ([7]; at 11.0 µM): 3%
growth inhibition ([7]; at 33.0 µM): 1%
growth inhibition ([7]; at 100.0 µM): -2%
growth inhibition [8, 17]: 4%
growth inhibition [8, 18]: 2%
growth inhibition ([8]; at 50.0 µM): 69.1%
growth inhibition ([9]; at 1.2 µM): 0%
growth inhibition ([9]; at 3.7 µM): 4%
growth inhibition ([9]; at 11.0 µM): 3%
growth inhibition ([9]; at 33.0 µM): 2%
growth inhibition ([9]; at 100.0 µM): 0%
growth inhibition [10, 17]: -1%
growth inhibition [10, 18]: 7%
growth inhibition ([10]; at 50.0 µM): 20.7%
growth inhibition ([11]; at 1.2 µM): 0%
growth inhibition ([11]; at 3.7 µM): 0%
growth inhibition [11, 17]: -1%
growth inhibition ([11]; at 11.0 µM): 1%
growth inhibition ([11]; at 33.0 µM): -2%
growth inhibition [11, 18]: 6%
growth inhibition ([11]; at 50.0 µM): 51.5%
growth inhibition ([11]; at 100.0 µM): -2%
growth inhibition ([12]; at 1.2 µM): 0%
growth inhibition ([12]; at 3.7 µM): -1%
growth inhibition ([12]; at 11.0 µM): 0%
growth inhibition ([12]; at 33.0 µM): 0%
growth inhibition ([12]; at 100.0 µM): 1%
growth inhibition ([13]; at 1.2 µM): -1%
growth inhibition ([13]; at 3.7 µM): 0%
growth inhibition ([13]; at 11.0 µM): 0%
growth inhibition ([13]; at 33.0 µM): 0%
growth inhibition ([13]; at 100.0 µM): -5%
growth inhibition ([14]; at 1.2 µM): 0%
growth inhibition ([14]; at 3.7 µM): 1%
growth inhibition ([14]; at 11.0 µM): 3%
growth inhibition ([14]; at 33.0 µM): 2%
growth inhibition ([14]; at 100.0 µM): -3%
growth inhibition [15, 17]: 2%
growth inhibition [15, 18]: 9%
growth inhibition ([15]; at 50.0 µM): 82.7% (active)
growth inhibition ([16]; at 1.2 µM): -1%
growth inhibition ([16]; at 3.7 µM): -2%
growth inhibition ([16]; at 11.0 µM): -1%
growth inhibition ([16]; at 33.0 µM): -1%
growth inhibition ([16]; at 100.0 µM): -2%
